Screening results as filed in PubChem BioAssay.
Pf Dd2 inh – qHTS Primary assay for Inhibitors of Plasmodium falciparum Dd2 growth in vitro. P. falciparum Dd2 growth, SYBR Green, 72 h. Potency, µM (highest dose often 28.9 µM), without a hit: top-dose activity, negative = inhibition, actives largely listed as inhibitors. AID 1347417, 2020. actives 4.3% (n = 120,000); active = well fitted inhibition curve with a large enough effect;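 note: plate controls were DMSO vehicle for no effect and reference drug for full effect; nearly all actives have a fitted effect of over 65% in size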
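Infected erythrocytes (Dd2, 0.3% parasitemia, 2.5% hematocrit final) are added to compound in RPMI-1640/Albumax II medium, grown 72 h at 37C in low oxygen, then lysed with saponin/Triton-X containing SYBR Green and read by fluorescence.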
* marks the source's active call; other numbers are inactive results; i = inactive; [ ] = remark or other dose. The sample as a whole holds a higher share of hits than the screen did. Potency is the fitted concentration of half-maximal effect.

SMILES	Pf Dd2 inh
COCCC(=O)N1CCCC(c2nc(CCOc3cccc(C)c3)no2)C1 (stereo not drawn)	-8%
CCc1nc2c(c(-c3ccc(O)cc3)n1)CCN(Cc1ccc(OC)cc1)CC2	2µM*
COc1ccccc1C(=O)Nc1c(C(=O)N(CCN(C)C)Cc2ccco2)oc2ccccc12	6.3µM*
O=C1CC2CCCC(C1)N2C(=O)c1ccc2c(c1)OCO2	-4%[44.1 µM]
O=Cc1cccc(N2CCN(C(=O)NC3CCCCC3)CC2=O)c1	-2%
Fc1ccc(-c2cnc3n2C[C@H](CN(Cc2ccccc2)Cc2ccccc2)OC3)cc1	6.3µM*
COCC(=O)NCCc1noc(-c2cccnc2)n1	63%
O=C1CCN(S(=O)(=O)c2ccccc2)CCCN(Cc2cccc3[nH]ccc23)CCN1	7.9µM*
O=C(NCc1cccnc1)c1nc(-c2ccccc2)c2ccccn12	10µM*
COC1CCN(C(=O)c2ccnc(-c3nnc4ccc(N5CCOCC5)nn34)c2)CC1	-25%[44.1 µM]
c1ccc(CC2=NOC3(CCN(CC4CCCCC4)CC3)C2)cc1	3.5µM*
O=C(c1ccsc1)N1CCC2(CC1)CC(N(Cc1ccc(F)cc1)C1CC1)CCO2 (stereo not drawn)	8.9µM*
COc1cccc([S+](=O)([O-])N2CCc3nc(C4CC4)nc(-c4ccc(Cl)cc4)c3CC2)c1	13µM*
O=C(COc1ccccc1)Nc1ccc2nc(SCC(=O)N3CCOCC3)sc2c1	i
COc1ccc(C(=O)N2CCCn3cc(-c4ccccc4)nc32)cn1	-18%
Cc1nn(C(=O)CCC(=O)N2CCC(C)(c3noc(C4CC4)n3)CC2)c2ccccc12	2%
COCCNC(=O)c1ccc(OC2CCN(Cc3ncc[nH]3)CC2)c(Cl)c1	-23%
CCOC(=O)c1ccc(NC(=O)c2nsc3ccccc23)cc1	6%
CN(C)c1ccc2nnc(-c3cc(C(=O)N(C)c4ccccc4)ccn3)n2n1	-17%[44.1 µM]
CC1=C[C@@H](CNC(=O)c2cnccn2)[C@H](C(C)C)C[C@H]1CC(=O)O	10%[44.1 µM]
COc1ccc(S(=O)(=O)n2nc(-c3ccco3)nc2NCc2ccc(N(C)C)cc2)cc1	43%[5.79 µM]
CN1Cc2cccn2CC1CNC(=O)c1ccccc1 (stereo not drawn)	11µM*
Cn1ccnc1CN1CCN(CC2(O)CNCCOC2)CC1 (stereo not drawn)	24%
CCOc1ccccc1NC(=O)c1c(NCc2ccc(C)o2)sc2c1CCC(C)C2 (stereo not drawn)	44%
COc1ccc(-n2nc(C(=O)Nc3cccc(Cl)c3)c3c4ccccc4n(C)c3c2=O)cc1Cl	32%[5.79 µM]
SMILES	Pf Dd2 inh
CCCNC(=O)c1ccc(CN2C(=O)NC3(CCS(=O)(=O)CC3)C2=O)cc1	-2%
Cc1ccc(CN2CCC3(CC2)Cc2ccccc2NC3=O)cc1	4.5µM*
CCCN(CCC)CCCNC(=O)C1CCCN(S(=O)(=O)c2cccc3nsnc23)C1 (stereo not drawn)	-19%
COc1cc(NC(=O)C2CCN(c3nnc(C)c4c(C)n(-c5ccccc5)nc34)CC2)cc(OC)c1	-16%
COc1ccc(C2C=C(c3ccc(F)cc3)Nc3nc(-c4ccc(Cl)cc4)nn32)cc1 (stereo not drawn)	1.1µM*
COCc1cc(C[C@@H]2CC[C@H](O)[C@@H](CNC(=O)Nc3ccc(OC)cc3)O2)no1	15%[44.1 µM]
CC(C)CCN1C(=O)CC[C@]2(C(=O)NCc3ccncc3)CCCC[C@@H]12	10%
COc1cccc(C(=O)N2CCC(N3C[C@H](O)C[C@H]3C(=O)NC3CC3)CC2)c1	-17%
CC(C)c1nnc(C2CN(C(=O)c3cccc(Cl)c3)CC23CCOCC3)o1 (stereo not drawn)	-16%
CN(Cc1cc(C(C)(C)C)n[nH]1)C(=O)c1ccccc1C1CCNC1 (stereo not drawn)	-6%
CC(C)NC(=O)CN1CCN(c2nccc(N3CCC(O)CC3)n2)CC1	-3%
CNC(=O)[C@@H](c1ccc(Cl)cc1)N1CCC[C@H]1C(=O)NC(C)C	-16%[44.1 µM]
Cc1cccc(C(=O)N2CCCN(C(=O)C3CC3)C(c3ccccc3)CC(=O)NCC2)c1 (stereo not drawn)	i
Cc1ccccc1CN1Cc2nc(-c3cccc(C(N)=O)c3)ccc2OCC1=O	-15%[44.1 µM]
CS(=O)(=O)N1C[C@H]2CCN(Cc3ccccc3C(F)(F)F)C[C@H]21	i
Cn1ccnc1CN1C[C@@H](F)[C@@H](OCc2nc3ccc(F)cc3[nH]2)C1	-7%[44.1 µM]
CN(Cc1ccccc1CN1CCCC1)C(=O)C1CC2(CCNCC2)CN1C (stereo not drawn)	-13%
Cc1ccccc1NC(=O)CN1C(=O)NC2(CCOCC2)C1=O	15%
Cc1cc(C)cc(-c2ccccc2C=O)c1	-3%[44.1 µM]
Cc1nn(-c2ccc(C(C)(C)C)cc2)c(C)c1[C@@H]1C=C[C@@H](NC(=O)NC(C)C)C1	10µM*
COc1ccc(-c2c(C)c3cc(OC(=O)N4CCOCC4)ccc3oc2=O)cc1OC	i
CN(C)[C@H]1CCN(C(=O)c2ccc(SCCO)cc2)C[C@H]1CCC(=O)O	-5%
Cc1ccc2onc(CC(=O)Nc3cccc(C(F)(F)F)c3)c2c1	11µM*
c1ccc(-c2noc(-c3ccn4c(CN5CCc6ccccc6C5)nnc4c3)n2)cc1	-12%
CC1CCC2(CC1)NC(=O)N(CC(=O)Nc1ccccc1)C2=O (stereo not drawn)	-25%
SMILES	Pf Dd2 inh
Cc1cn2nc(-c3nc(C4CCCN(C(=O)c5ccc(C)s5)C4)no3)cc2c(=O)[nH]1 (stereo not drawn)	-12%
COC(=O)C1=CN(CC(=O)Nc2cccc(C)c2)S(=O)(=O)N=C1C	80%
CCc1nnc2ccc(NC(C)C)nn12	2%
O=C1NCCCCCN(Cc2ccccn2)[C@H]2CCC[C@@H]12	i
CCc1ccc(CN2CCc3nc(N4CCN(c5ccccc5F)CC4)ncc3C2)cc1	8.9µM*
CCN(CC)S(=O)(=O)c1ccc2nc(NC(=O)c3ccc(Br)o3)sc2c1	i
COc1ccccc1NC(=O)c1c(NC(=O)c2ccco2)sc2c1CCC(C(C)(C)C)C2 (stereo not drawn)	-2%
Cc1c(-c2cccc(NC(=O)Nc3ccc(Cl)cc3)c2)nc2ncccn12	-24%
COCC1CCN(C(=O)c2ccc3oc(-c4ccc(C(F)(F)F)cc4)nc3c2)C1 (stereo not drawn)	4%
CC1=C(C(=O)Nc2cccnc2)C(c2ccc(F)cc2)n2nc(SCc3ccccc3F)nc2N1 (stereo not drawn)	-28%
CCC1(C(=O)Nc2ccc(OC)c(F)c2)CCCCC(=O)N1 (stereo not drawn)	0%
COc1ccc(C(=O)N[C@@H]2CCC[C@@H]2C(=O)NCCCN2CCCc3ccccc32)cc1	11µM*
N#Cc1ccc(CN2CCC3(CC(c4cccc(C(F)(F)F)c4)=NO3)C2)cc1 (stereo not drawn)	-18%
CCOc1cccc2cc(-c3nnc(Nc4ccc(F)c(Cl)c4)s3)c(=O)oc12	21%
O=C([C@@H]1C[C@H](F)CN1S(=O)(=O)c1cccs1)N1CCCCC1	37%
Cc1ccc(Cl)cc1NC(=O)CCc1c(C)nc2c3cccnc3nn2c1C	-8%
